# Vc quorum ag – inducers of Vibrio cholerae quorum light production without autoinducers. V. cholerae BH1578 lux reporter, luminescence, 6 h. activation, % at 18.7 µM. hit rate 0.16% among 350,000. AID 588436; in the data active means activation mostly above about 9.7%, no sharp cut-off
# 3CLpro inhibitor – SARS-CoV 3CLpro protease inhibition; P0C6X7; recombinant SARS-CoV 3CLpro, quenched FRET peptide cleavage; inhibition, % at 6 µM; hit rate 0.14% among 290,000; AID 1706; in the data active means inhibition above about 12%
# PrPC TRFRET – inhibitors of human cell surface prion protein PrPC. hit rate 0.43% among 370,000. TR-FRET read-out. inhibition, % at 13.8 µM. AID 720596; in the data active means inhibition above about 24%; further: 0% = median of the test wells and 100% = reference compound wells
# GDH-TPI counter – GDH-TPI coupled enzyme inhibition counter-screen; GDH-TPI coupled enzyme counterscreen, NADH absorbance; inhibition, % at 4.8 µM; hit rate 1.2% among 360,000; AID 588335; in the data active means inhibition above about 30%;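 further: 0% = DMSO wells and 100% = wells lacking the enzyme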
# FBA Mtb inh – Mtb fructose-bisphosphate aldolase inhibition; P9WQA3; purified M. tuberculosis FBA, fluorescence read-out; inhibition, % at 1 µM; hit rate 2.3% among 360,000; in the data active means inhibition above about 27%;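 further: 0% = vehicle and 100% = reference inhibitor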
# PrPC confirm – confirmation of inhibitors of cell surface human prion protein; hit rate 65% among 1,500; inhibition, % at 13.8 µM; shares compounds with PrPC TRFRET; AID 743200; cell surface PrPC level, TR-FRET; in the data active means inhibition above about 25%
# LD9 tox – counter-screen for PrPc inhibitors: cytotoxicity in LD9 cells. hit rate 29% among 1,500. inhibition, % at 13.8 µM. shares compounds with PrPC TRFRET. luminescence viability; in the data active means inhibition above about 9.5%
# Starred values were filed as active, the others as inactive; i = inactive; nt = not tested or not shown. In the library only some 3.9% were active in any assay of this set; here they are far more common.
SMILES,Vc quorum ag,3CLpro inhibitor,PrPC TRFRET,GDH-TPI counter,FBA Mtb inh,PrPC confirm,LD9 tox
Cc1cc(NC(=O)CSc2nc(CCC3CCCC3)nc3ccccc23)no1,-0.3,1.5,43.1*,0.0,4.0,55.6*,-11.2
O=C(NNC(=O)c1ccc2ccccc2c1)c1cccc(Br)c1,i,nt,-4.3,-6.0,-0.5,nt,nt
CCOC(=S)NC(=O)c1sc2ccccc2c1Cl,i,-2.2,45.0*,8.8,-2.3,33.8*,-5.9
CC(C)(O)/C=C/C(=O)C(C)(O)C1C(O)CC2(C)C3CC=C4C(C=C(O)C(=O)C4(C)C)C3(C)C(=O)CC12C (centres undefined),i,nt,34.5*,6.9,-1.5,32.7*,13.5*
CN(C)S(=O)(=O)Oc1cccc(C(=O)Nc2ccccc2Cl)c1,-0.3,5.6,3.6,0.9,-0.1,nt,nt
Cc1ccc(N(C(C)C(=O)O)S(=O)(=O)c2c(C)[nH]c(=O)[nH]c2=O)cc1 (centres undefined),-0.4,nt,-2.9,3.4,0.1,nt,nt
O=C(NC(=S)NCCO)c1sc2ccccc2c1Cl,-4.8,-3.2,77.5*,15.6,2.1,79.8*,-4.0
Cc1ccc(-n2c(C)cc(C(=O)CSc3nncs3)c2C)cc1,-6.2,-0.8,38.9*,7.9,-0.2,34.2*,1.5
C=C1[C@@H](C)[C@H]2[C@H](Cc3ccccc3)NC(=O)[C@]23OC(=O)/C=C/[C@H](O)CCC[C@@H](C)C/C=C/[C@H]3[C@@H]1O,4.2,3.8,41.3*,2.6,-3.0,19.0,9.7*
COc1ccc(C2Nc3ccccc3C(=O)N2NS(=O)(=O)c2ccc(C)cc2)cc1 (centres undefined),-0.5,4.4,-1.9,6.9,18.7,nt,nt
O=C(O)c1cc2cc(Cl)cc(Cl)c2oc1=O,i,11.4,-6.2,10.1,4.7,nt,nt
COc1ccc(S(=O)(=O)Nc2ccc(C)cc2)cc1N(C)S(=O)(=O)c1ccc(Cl)cc1,-5.4,8.5,24.7*,6.2,-0.1,16.3,3.0
NC(c1csc(Nc2ccc(C(=O)c3ccccc3)cc2)n1)C1CCCCC1 (centres undefined),-0.7,nt,38.4*,2.7,3.5,41.1*,3.5
N/C(=N\OC(=O)COc1ccc2ccccc2c1Br)c1cccnc1,nt,1.5,47.4*,nt,nt,78.2*,2.6
COc1ccc(CN2CCC2(C)C(=O)Nc2cnc3ccccc3c2)c2ccccc12 (centres undefined),i,nt,-0.1,-0.9,0.1,nt,nt
Cc1nn(-c2ccccc2)c(Cl)c1C1C(C#N)=C(N)Oc2c1c(=O)oc1ccccc21 (centres undefined),-0.7,0.5,35.6*,4.5,7.0,10.2,2.6
CCCCC(=O)NC(c1ccccc1OC)c1ccc2cccnc2c1O (centres undefined),-0.4,-1.5,40.5*,8.2,5.1,30.7*,27.4*
Cc1cc2ccccc2n1CCNC(=O)C1CC1,-0.2,-3.7,28.4*,6.2,0.6,7.2,-1.9
CCCCSc1cc(C)nc(N)n1,i,-6.7,1.9,-0.3,-1.1,nt,nt
COc1cccc(OCC(=O)NC2CCCCCC2)c1,-1.2,nt,6.8,8.6,2.8,nt,nt
CCOC(=O)[C@@]12CN(C(=O)OC(C)(C)C)CC=C1N(Cc1ccc(OC)cc1)C(=O)[C@H]2CC(=O)NCCCCc1ccccc1,nt,nt,2.6,nt,nt,nt,nt
O=C(c1ccc(Oc2cc(Cl)cc(Cl)c2)o1)N1CCCCC1,-0.3,0.3,15.2,12.3,2.6,nt,nt
CCOC(=O)[C@]12CCC=C1N(Cc1cccc3ccccc13)C(=O)[C@H](CC(=O)N1CCN(C(=O)C3CC3)CC1)C2,nt,nt,-7.1,nt,nt,nt,nt
CCOC(=O)c1c(NC(=O)CSc2nnc(Cc3ccccc3)o2)sc(C(C)=O)c1C,i,-2.8,26.9*,19.1,3.5,20.6,5.9
CCN(CC)S(=O)(=O)c1ccc2c(c1)nc(CCC(=O)OCC(=O)Nc1cc(Cl)cc(Cl)c1)n2C,i,-0.6,27.6*,2.5,1.8,2.4,-1.1
CC1CCC/C=C/C2CC(O)CC2C(O)/C=C/C(=O)O1 (centres undefined),0.7,4.8,89.2*,2.3,0.6,95.1*,7.2

# Source: PubChem
